Experimental data from PubChem BioAssay (EPA / NIEHS).
Results filed as inconclusive are left out. The source made the active and inactive calls. The calls were made as follows: active = hit-call score of the fitted dose curve at least 0.9, where 1 is the maximum; inconclusive = response in the unintended direction; inactive = score below 0.9.

Each molecule was assayed against human Peroxisome Proliferator-activated Receptor delta (PPARd), PPARD (gene 5467) (UniProt Q03181) (assay: ATG_PPARd_TRANS: Attagene TRANS-FACTORIAL HepG2 Assay for human Peroxisome Proliferator-activated Receptor delta (PPARd) (AID 2283002)).
Sequence of human Peroxisome Proliferator-activated Receptor delta (PPARd), PPARD (gene 5467) (Q03181 whole entry, looked up): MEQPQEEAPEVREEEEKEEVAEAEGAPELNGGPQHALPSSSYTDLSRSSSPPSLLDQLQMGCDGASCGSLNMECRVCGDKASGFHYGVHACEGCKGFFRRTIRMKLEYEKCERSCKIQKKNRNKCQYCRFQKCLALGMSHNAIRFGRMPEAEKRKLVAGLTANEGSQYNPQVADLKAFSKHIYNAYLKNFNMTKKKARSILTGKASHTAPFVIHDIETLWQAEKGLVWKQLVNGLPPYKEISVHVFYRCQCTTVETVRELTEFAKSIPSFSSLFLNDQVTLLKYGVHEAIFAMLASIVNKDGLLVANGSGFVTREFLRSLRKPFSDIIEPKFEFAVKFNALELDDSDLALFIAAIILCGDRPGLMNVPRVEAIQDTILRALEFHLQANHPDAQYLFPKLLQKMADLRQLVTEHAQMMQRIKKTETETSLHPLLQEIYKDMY
Experimental: ATG_TRANS is a cell-based, multiplexed-readout assay that uses HepG2, a human liver cell line, with measurements taken at 24 hours after chemical dosing in a 24-well plate.ATG_PPARd_TRANS is one of 30 assay component(s) measured or calculated from the ATG_TRANS assay. It is designed to make measurements of mRNA induction, a form of inducible reporter, as detected with fluorescence intensity signals by Reverse transcription polymerase chain reaction (RT-PCR) and Capillary electrophoresis technology.Data from the assay component ATG_PPARd_TRANS was analyzed into 1 assay endpoint. This assay endpoint, ATG_PPARd_TRANS, was analyzed in the positive analysis fitting direction relative to DMSO as the negative control and baseline of activity. Using a type of inducible reporter, measures of mRNA for gain-of-signal activity can be used to understand the reporter gene at the transcription factor-level as they relate to the gene PPARD. Furthermore, this assay endpoint can be referred to as a primary readout, because this assay has produced multiple assay endpoints where this one serves a reporter gene function. To generalize the intended target to other relatable targets, this assay endpoint is annotated to the nuclear receptor intended target family, where the subfamily is non-steroidal.
Human liver HepG2 cells are transiently transfected with multiple reporter transcription units (MRTUs) in 6-well plates using FuGene 6 reagent (Roche; 3 ml FuGene/1 mg DNA). The MRTU constructs are regulated by a cis-regulating element (promoter). […] A major difference between the CIS and TRANS system is that in CIS activities of endogenous TFs are measured, whereas the TRANS assay evaluates changes in activities of exogenous, chimeric NR-Gal4 proteins. […] At the end of 24 hour incubation, total RNA was isolated using TriZol reagent (Invitrogen). The isolated RNA is then reverse-transcribed using oligo(dT) primer and Mo-MLV reverse transcriptase (Invitrogen) with DNAse I (Ambion) treatment for 30 min. The one-tenth of the produced cDNA was amplified by PCR using Taq DNA polymerase (Invitrogen) and two reporter sequence-specific primers. The PCR products were fluorescently labeled by primer extension with 6-arboxyfluorescein (6-FAM) 5'-labeled reporter sequence-specific primer (2 min at 95 C, 20 s at 68 C and 10 min at 72 C) and these products were digested with 5U of HpaI (New England Biolabs) for 2h at 37 C. The fragments were purified using Qiaquick PCR columns (Qiagen), analyzed on an ABI 3130xL genetic analyzer (Applied Biosystems) with peak positions identified by using a set of X-rhodamine (ROX)-labeled MapMarker1000 molecular weight standards (BioVentures). The raw capillary electrophoresis data was processed using Attagraph software (Attagene).

Q: With ClC1(Cl)C2(Cl)C3(Cl)C4(Cl)C(Cl)(Cl)C5(Cl)C3(Cl)C1(Cl)C5(Cl)C24Cl (stereo not given) as the molecule, how does the outcome read?
A: Its outcome is “inactive”.

Q: With Cc1cc(=O)[nH]o1 as the molecule, how does the outcome read?
A: Its outcome is “inactive”.

Q: Which outcome does the source give for Nc1ccc(N=Nc2ccc(-c3ccc(N=Nc4c(S(=O)(=O)O)cc5cc(S(=O)(=O)O)c(N=Nc6ccccc6)c(O)c5c4N)cc3)cc2)c(N)c1 here?
A: Its outcome is “inactive”.

Q: CCCCCCCCSC(=O)Oc1cc(Cl)nnc1-c1ccccc1 was tested. Which outcome did it give?
A: Its outcome is “inactive”.

Q: With CCOP(=S)(OCC)Oc1ccc(S(C)=O)cc1 (stereo not given) as the molecule, how does the outcome read?
A: Its outcome is “inactive”.

Q: For Oc1c(I)cc(I)cc1I, which outcome is on record?
A: Its outcome is “inactive”.

Q: With Nc1ccc(Cl)cc1C(=O)c1ccccc1 as the molecule, how does the outcome read?
A: Its outcome is “inactive”.

Q: CC(=O)C(Cl)C(=O)N(C)C (stereo not given) was tested. Which outcome did it give?
A: The outcome was “inactive”.

Q: Which outcome does the source give for CCc1ccccc1C here?
A: Its outcome is “inactive”.

Q: How did the outcome turn out when CCCCP(CCCC)CCCC was run?
A: Its outcome is “inactive”.

Q: For CCNc1nc(NC(C)(C)C)nc(SC)n1, which outcome is on record?
A: Its outcome is “inactive”.

Q: How did the outcome turn out when N#CCc1ccc(Cl)cc1 was run?
A: The outcome was “inactive”.

Q: For Cc1ccc2ccccc2c1C, which outcome is on record?
A: The outcome was “inactive”.

Q: With O=CC=O as the molecule, how does the outcome read?
A: Its outcome is “inactive”.

Q: With COP(=S)(OC)Oc1ccc(Sc2ccc(OP(=S)(OC)OC)cc2)cc1 as the molecule, how does the outcome read?
A: Its outcome is “inactive”.

Q: For CC12CC1(C)C(=O)N(c1cc(Cl)cc(Cl)c1)C2=O (stereo not given), which outcome is on record?
A: The outcome was “inactive”.

Q: Which outcome does the source give for CC1(C)CCC(Cc2ccc(Cl)cc2)C1(O)Cn1cncn1 (stereo not given) here?
A: The outcome was “inactive”.

Q: How did the AC50 turn out when CCC(C)(C)c1ccc(O)c(C(C)(C)CC)c1 was run?
A: Its AC50 is 52 µM (active).

Q: How did the outcome turn out when COc1ccc(OC)c(C=O)c1 was run?
A: Its outcome is “inactive”.

Q: How did the outcome turn out when Cc1ccccc1N was run?
A: Its outcome is “inactive”.

Q: CCOC(=O)Nc1cccc(OC(=O)Nc2ccccc2)c1 was tested. Which outcome did it give?
A: The outcome was “inactive”.

Q: For CCN(CC)C(=O)Cl, which outcome is on record?
A: The outcome was “inactive”.

Q: For O=C(O)C(F)(F)C(F)(F)C(F)(F)C(F)(F)C(F)(F)C(F)(F)F, which outcome is on record?
A: The outcome was “inactive”.

Q: How did the outcome turn out when O=C1CCCN1 was run?
A: The outcome was “inactive”.

Q: How did the outcome turn out when CCCCC(CC)CO[N+](=O)[O-] (stereo not given) was run?
A: Its outcome is “inactive”.

Q: Which outcome does the source give for CCCCCCCCCl here?
A: The outcome was “inactive”.

Q: Which outcome does the source give for ClCCBr here?
A: The outcome was “inactive”.

Q: Which outcome does the source give for COC(=O)Cc1ccccc1 here?
A: Its outcome is “inactive”.

Q: Which outcome does the source give for BrCCBr here?
A: The outcome was “inactive”.

Q: With CC(C)c1ccc(CO)cc1 as the molecule, how does the outcome read?
A: Its outcome is “inactive”.

Q: For CC(C#N)CCC#N (stereo not given), which outcome is on record?
A: The outcome was “inactive”.

Q: How did the outcome turn out when c1ccc(N=NNc2ccccc2)cc1 was run?
A: Its outcome is “inactive”.

Q: O=C(Nc1ccc2[nH]ccc2c1)c1cc2cc(F)ccc2n1Cc1cccc(F)c1 was tested. Which outcome did it give?
A: Its outcome is “inactive”.

Q: For CNC, which outcome is on record?
A: The outcome was “inactive”.

Q: Which outcome does the source give for c1cc[c]([Hg][c]2ccccc2)cc1 here?
A: The outcome was “inactive”.

Q: C[C@@H]1C[C@@H]([C@H](O)CC2CC(=O)NC(=O)C2)C(=O)[C@@H](C)C1 was tested. Which outcome did it give?
A: The outcome was “inactive”.

Q: COP(=S)(OC)Oc1cc(Cl)c(Cl)cc1Cl was tested. Which outcome did it give?
A: Its outcome is “inactive”.

Q: With COc1cc(-c2ccc(N)c(OC)c2)ccc1N as the molecule, how does the outcome read?
A: The outcome was “inactive”.

Q: Which outcome does the source give for COS(=O)(=O)c1ccc(C)cc1 here?
A: The outcome was “inactive”.

Q: How did the outcome turn out when COC(=O)c1sccc1S(=O)(=O)NC(=O)Nc1nc(C)nc(OC)n1 was run?
A: The outcome was “inactive”.
